High-throughput results (PubChem)
ASM inhibitor – Inhibitors of Secretory Acid Sphingomyelinase (S-ASM): qHTS | placental ASM, HMU-PC fluorogenic substrate, 60 min | hit rate 0.006% among 340,000 | Potency, µM (top dose mostly 57.5 µM), without a hit: at the top dose activity change, negative = inhibition, most hits filed as inhibitors | Sphingomyelin phosphodiesterase (Homo sapiens), P17405 | AID 504937, 2011; also: potency is read from the fitted curve at half-maximal effect
Target sequence (P17405 47-631 limits assumed): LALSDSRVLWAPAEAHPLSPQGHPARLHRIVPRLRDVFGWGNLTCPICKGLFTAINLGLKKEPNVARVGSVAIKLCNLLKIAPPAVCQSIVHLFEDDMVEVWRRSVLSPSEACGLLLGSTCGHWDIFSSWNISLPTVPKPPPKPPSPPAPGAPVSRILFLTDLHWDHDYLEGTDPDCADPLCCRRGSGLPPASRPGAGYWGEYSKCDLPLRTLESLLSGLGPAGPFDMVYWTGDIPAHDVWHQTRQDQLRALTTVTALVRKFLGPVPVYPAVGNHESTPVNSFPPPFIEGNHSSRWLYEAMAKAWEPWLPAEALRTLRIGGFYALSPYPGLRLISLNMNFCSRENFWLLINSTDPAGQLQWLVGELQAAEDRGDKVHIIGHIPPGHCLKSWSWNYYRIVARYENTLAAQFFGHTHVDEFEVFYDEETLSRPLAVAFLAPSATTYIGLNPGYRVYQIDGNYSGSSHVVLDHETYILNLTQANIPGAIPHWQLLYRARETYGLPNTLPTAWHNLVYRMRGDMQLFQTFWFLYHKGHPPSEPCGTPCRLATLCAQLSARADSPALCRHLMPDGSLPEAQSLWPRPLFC
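Fluorogenic HMU-PC substrate (9 uM final) is turned over by placental ASM in 60 min at 37 C after a 10 min compound preincubation. Reaction ended by alkaline stop (pH 10), with fluorescence read at 386/447 nm.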
HepG2 viability – qHTS for Inhibitors of TGF-b: Cytotox Counterscreen; HepG2 CAGA-GFP viability, ATP luminescence, 18 h; Potency, µM (top dose mostly 46.1 µM), inactives show top-dose activity change, negative = cytotoxicity, actives largely listed as cytotoxic; hit rate 0.76% among 410,000; AID 588856, 2011; also: potency is read from the fitted curve at half-maximal effect
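CellTiter-Glo luminescence gave cytotoxicity after 18 hours at 37 degrees C. The cells were HepG2 CAGA-GFP in 1% FBS DMEM, stimulated with 500 pg/mL TGF-beta after compound addition. %Activity was normalised to no-cell wells (complete cell-killing) and DMSO (no toxicity), and curves were fitted and classified.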
TDP1 cell noCPT – qHTS for Inhibitors of human tyrosyl-DNA phosphodiesterase 1 (TDP1): qHTS in cells in absence of CPT | DT40 Tdp1-/- hTDP1 cells, no CPT, ATP luminescence, 48 h | Potency, µM (top dose mostly 46.2 µM), without a hit: top-dose activity change, negative = growth inhibition, actives largely listed as inhibitors | hit rate 15% among 420,000 | AID 686978, 2013; also: potency is read from the fitted curve at half-maximal effect; % is scaled to controls: 0 for no effect and ±100 for the full control effect; nearly all actives have a fitted effect of over 55% in size
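A cellular qHTS used chicken DT40 cells lacking endogenous Tdp1 but carrying stably transfected human TDP1. Compounds were applied without camptothecin, and cell growth kinetics were judged by ATP-dependent luminescence after ≥48 hr.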
TGFb inhibitor – qHTS for Inhibitors of TGF-b; HepG2 CAGA-GFP TGF-b/SMAD3 reporter, GFP fluorescence, 18 h; TGF-beta stimulated, 500 pg/mL final; Potency, µM (series often up to 46.1 µM), without a hit: top-dose activity, negative = inhibition, usual class: inhibitors; hit rate 1.2% among 410,000; AID 588855, 2011; also: potency is read from the fitted curve at half-maximal effect; % is scaled to controls: 0 for no effect and ±100 for the full control effect; nearly all actives have a fitted effect of over 65% in size
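Using HEPG2 CAGA-GFP reporter cells at 1000 cells/well, we pinned test compounds, stimulated with recombinant TGF-beta (500 pg/mL final) and measured total well GFP after 18 h.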
DT40 TDP1 CPT – qHTS for Inhibitors of human tyrosyl-DNA phosphodiesterase 1 (TDP1): qHTS in cells in presence of CPT; Potency, µM (titrated, usually from 46.2 µM), for the others: top-dose activity change, negative = growth inhibition, hits mostly inhibitors; AID 686979, 2013; hit rate 12% among 420,000; chicken DT40 Tdp1-/-;hTDP1 cells + 20 nM CPT, ATP luminescence, 48 h; also: potency is read from the fitted curve at half-maximal effect; % is scaled to controls: 0 for no effect and ±100 for the full control effect; nearly all actives have a fitted effect of over 55% in size
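Chicken DT40 Tdp1-/- cells complemented with human TDP1, 400 cells/well, exposed to compounds plus 20 nM camptothecin for at least 48 h at 37 C; viability read as ATP content by CellTiter-Glo luminescence.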
IL1B secr inh – qHTS for Inhibitors of Inflammasome Signaling: IL-1-beta AlphaLISA Primary Screen. THP-1 LPS/ATP IL-1B secretion, AlphaLISA, 16 h; stronger effect = lower value. hit rate 4.7% among 360,000. activity change, % at 57.5 µM; in the data active = activity change below about -50%; inconclusive = mostly about -30% to -49%; also: % is scaled to controls: 0 for no effect and ±100 for the full control effect
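THP-1 cells pretreated 1 hr with compounds (up to 57.5 uM final), then stimulated with LPS (250 ng/mL final) plus ATP (1.25 mM final); secreted IL-1B measured by AlphaLISA after 16 hr, decreased signal indicating inhibition.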
Starred values were filed as active, the others as inactive; ? = inconclusive; . = no result shown. Rows were chosen to be rich in hits. Some 19% of all compounds tested hit in one or more screens of this group. Unless noted, calls follow the shape of the dose curve; as a rule, active = well fitted curve in the direction sought with a large enough effect; inconclusive = small, poorly fitted or top-dose-only effect, or another doubt; inactive = no such curve, though single readings can be large; an effect the other way counts as inactive or inconclusive.

SMILES	ASM inhibitor	HepG2 viability	TDP1 cell noCPT	TGFb inhibitor	DT40 TDP1 CPT	IL1B secr inh
Cc1cccc(N2CCN(C(=O)c3ccc(NC(=O)c4nsc5ccccc45)cc3)CC2)c1C	.	-24%	?	-2%	?	.
COc1ccc(-c2cc(C)no2)cc1S(=O)(=O)NCc1cccc(C)c1	-5%	-19%	?	-10%	8%	49
Cc1ccc(N2C(=O)CC(Sc3ncccn3)C2=O)cc1C (configuration not stated)	6%	-9%	?	4%	?	-7
c1cc2c3c(cccc3c1)-c1cnccc1-2	10%	1%	-24%	0%	15%	-66*
Cc1ccccc1OCCC(=O)Nc1ccc(S(=O)(=O)N(C)C2CCN(C)CC2)cc1	.	-20%	?	1%	?	-61*
CCN1CCN(C(CNS(=O)(=O)c2ccc(C)cc2)c2ccccc2)CC1 (configuration not stated)	5%	5%	9%	9%	-14%	6
Cc1cc(Nc2ccccc2C(=O)O)ccc1Cl	.	.	-24%	.	-9%	.
Cc1ccc(NC(=O)CSc2nc(-c3ccc(F)cc3)nc3c2Cc2c(CO)cnc(C)c2O3)cc1C	.	0%	-27%	2%	-1%	.
Cn1c(N=NC(=O)c2ccccc2)c(O)c2ccccc21	-6%	-26%	23µM*	-26%	?	-11
COc1ccc2c(c1)sc(=NC(=O)CS(=O)(=O)c1ccc(F)cc1)n2C	11%	-6%	21µM*	0%	?	-8
CCN1C(=O)/C(=C\c2nc3ccccc3c(=O)n2-c2ccccc2)c2ccccc21	-16%	-21%	8.2µM*	15%	13µM*	?
COc1ccc([N+](=O)[O-])c(C=CC(=O)c2ccccn2)c1	.	-124%	2.3µM*	?	5.2µM*	-105*
COc1ccc(-c2oc3cc(O)c(OC)c(O)c3c(=O)c2OC)cc1O	-4%	-38%	0.92µM*	?	0.92µM*	50
Cc1ccc(Cl)cc1N1CCN(C(=O)c2cc3c(=O)oc4ccccc4c3s2)CC1	.	-12%	8%	-16%	-12%	.
Cc1[nH]nc(Nc2ccc(C(C)C)cc2)c1[N+](=O)[O-]	-8%	-31%	?	?	8%	-51*
Cc1cccc(-c2nc3c(c(SCC(=O)N4CCOCC4)n2)Cc2c(CO)cnc(C)c2O3)c1	-1%	-25%	3.7µM*	-19%	?	?
CCOC(=O)c1[nH]c2ccccc2c1NC(=O)c1ccc(C)c(C)c1	.	-35%	?	-21%	-18%	.
Cc1ccc(N(CC(=O)Nc2ccccc2-c2ccccc2)S(=O)(=O)c2ccccc2)cc1	-1%	-14%	21µM*	-8%	16µM*	-26
COc1ccc(C(=O)NC(=S)NNC(=O)c2ccc(NC(=O)C(C)C)cc2)cc1	-2%	-9%	15µM*	-23%	16µM*	-4
CC(NC(=O)c1cc2sccc2n1Cc1ccc(F)cc1)c1ccccc1 (configuration not stated)	.	-29%	?	-25%	?	.
O=C1c2cccc3cccc(c23)C(=O)N1CCCN(C(=O)c1cccs1)c1cccc(F)c1	-4%	-3%	16µM*	-11%	?	30
CC[C@H]1OC(=O)[C@H](C)[C@@H](O[C@H]2C[C@@](C)(OC)[C@@H](O)[C@H](C)O2)[C@H](C)[C@@H](O[C@@H]2O[C@H](C)C[C@H](N(C)C)[C@H]2O)[C@](C)(O)C[C@@H](C)[C@@H]2N[C@@H](COCCOC)O[C@@H]([C@H]2C)[C@]1(C)O	.	.	-9%	.	-5%	.
COc1ccc(NC(=O)c2sc3nc(N4CCOCC4)c4c(c3c2N)CC(C)(C)OC4)cc1	111%	1%	11%	0%	-29%	-16
COc1ccccc1CNC(=O)c1cnc(N2CCCC2)nc1C	.	8%	?	1%	?	.
O=C(NCc1cccc(Cl)c1)c1ccc2nc(N3CCCCC3)sc2c1	.	1%	?	11%	?	.
SMILES	ASM inhibitor	HepG2 viability	TDP1 cell noCPT	TGFb inhibitor	DT40 TDP1 CPT	IL1B secr inh
COc1ccc(/C=C/C(=O)N2c3ccccc3Sc3ccc(C(F)(F)F)cc32)cc1	-10%	1%	18µM*	-13%	?	-3
CC1=C(c2ccc(C)cc2)S(=O)(=O)NC1=NCCCN1CCN(c2ccccc2F)CC1	.	-13%	16µM*	?	?	.
O=C(CNC(=O)C12CC3CC(CC(C3)C1)C2)OCc1ccc(F)cc1Cl	-2%	8%	14%	-1%	6%	0
COCCN(Cc1cc2cc(C)ccc2nc1Cl)C(=O)Nc1ccccc1C	-2%	-2%	16µM*	-6%	16µM*	-70*
O=C(NC(=S)Nc1ccc(Br)cc1)C1CCC1	-1%	-10%	8%	0%	-12%	-12
O=C(CSc1ccc(-c2cccs2)nn1)N1CCCCCC1	-2%	1%	23µM*	?	?	0
COc1ccc(OC)c(CNC(=O)CCn2nc(C)c3c(C)n(-c4ccccc4)nc3c2=O)c1	1%	-5%	10%	-1%	-4%	9
CCCN(CC(=O)Nc1ccccc1C)C(=O)c1cccc(S(=O)(=O)N2CCN(c3ccccc3)CC2)c1	-2%	-21%	?	-16%	?	-4
CCOc1cc(N2CCOCC2)c(OCC)cc1NC(=O)COc1ccccc1[N+](=O)[O-]	-1%	-14%	?	0%	-10%	-80*
O=[N+]([O-])c1ccccc1SN(Cc1ccccc1)c1ccccn1	-7%	-20%	15µM*	-10%	?	?
CCc1ccc(OCC(=O)N/N=C(\C)c2ccccc2OC(F)F)cc1	-10%	0%	16µM*	-6%	16µM*	-11
